From PubChem BioAssay
Records with an inconclusive call do not appear. For part of these data: Potency and affinity values are given separately. The source made the active and inactive calls. Unless noted, no cut-off is given here; in the data, nearly all actives have AC50 up to about 26 µM.

How the values were obtained:
[1] = restoration of touch response, mutant HTT neurons – whole organism, C. elegans mechanosensory neurons, N-terminal huntingtin (AID 1599); conditions: C. elegans polyQ-huntingtin mechanosensory neurons, stronger effect = higher value
[2] = GFP-Q80 aggregate reduction, neuronal-like cells, cell-based, NGF-treated PC12, GFPQ80 (AID 1614); conditions: PC12 NGF-treated GFP-polyQ80 inclusion reduction;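 note: lower means fewer inclusions and 0 means no inclusions at all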
[3] = 75Q-TubH aggregate inhibition, S. cerevisiae, yeast (AID 1616); conditions: S. cerevisiae 75Q-TubH polyglutamine aggregation suppression; stronger effect = higher value
[4] = compounds altering viability of human ES cells (AID 493140; call rule not given here;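 note: cells exposed to compounds for four days before counting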); conditions: human embryonic stem cell survival screen; stronger effect = higher value
[5] = tested on: Hepatitis C virus NS3 helicase; assay: blockers of NS3h binding to ssDNA – biochemical, fluorescence polarization, LOPAC1280 library, primary screen (AID 687035; in the data active = inhibition above about 37%); conditions: Purified HCV NS3 helicase, Cy5-dT15 ssDNA binding fluorescence polarization; stronger effect = higher value; concentration not given here
[6] = compounds altering Cy5-DNA-NS3h complex signal – biochemical, LOPAC1280, artefact control for HCV NS3 helicase inhibitor project (AID 687037; call rule not given here); conditions: Cy5-DNA-NS3h complex fluorescence interference counterscreen
[7] = viability loss in pontine glioma line – cell-based, SU-DIPG-XIII, MIPE4.0, CellTiter-Glo, qHTS, dose response (AID 1347061; cut-off not given, nearly all actives have AC50 up to about 37 µM;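 note: cells exposed to compound for 48 hours before readout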); conditions: CellTiter-Glo ATP luminescence
[8] = viability loss in pontine glioma line – cell-based, JHH-DIPG-1, MIPE4.0, CellTiter-Glo, qHTS, dose response (AID 1347062; cut-off not given, nearly all actives have AC50 up to about 27 µM;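 for AC50: cells exposed to compound for two days before readout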); conditions: JHH-DIPG-1 viability, CellTiter-Glo ATP luminescence
[9] = viability loss in pontine glioma line – cell-based, SU-DIPG-IV, MIPE4.0, CellTiter-Glo, qHTS, dose response (AID 1347063; cut-off not given, nearly all actives have AC50 up to about 30 µM;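 note: compound exposure lasted 48 hours before the viability readout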); conditions: CellTiter-Glo ATP luminescence
[10] = viability loss in pontine glioma line – cell-based, SU-DIPG-XXV, MIPE5.0, CellTiter-Glo, qHTS, dose response (AID 1347065); conditions: CellTiter-Glo ATP luminescence;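 note: cells exposed to compound for 48 hours before ATP readout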
[11] = JHH-DIPG-1 glioma cell viability, MIPE5.0 library, CellTiter-Glo luminescence, qHTS (AID 1347067); conditions: JHH-DIPG-1 glioma viability, CellTiter-Glo ATP luminescence;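 note: cells exposed to compound for 48 hours before readout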
[12] = growth inhibition of DIPG cells – cell-based, MIPE5.0 library, qHTS (AID 1347068; cut-off not given, nearly all actives have IC50 up to about 30 µM); conditions: SU-DIPG-XXV viability
[13] = blockers of cellular phospholipid synthesis – cell-based, LOPAC library, screen 4, primary screen (AID 1347384; call rule not given here); conditions: animal cells, phospholipid biosynthesis inhibition screen; at 10 µM
[14] = viability loss in pontine glioma line – cell-based, SU-DIPG-XVII, MIPE5.0, CellTiter-Glo, qHTS, dose response (AID 1347060); conditions: CellTiter-Glo ATP luminescence;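 for AC50: cells exposed to compound for 48 hours before viability readout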
[15] = growth inhibition of DIPG cells – cell-based, MIPE4.0 library, CellTiter-Glo luminescence, qHTS (AID 1347066; cut-off not given, nearly all actives have AC50 up to about 30 µM;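 note: cells exposed to compound for 48 hours before readout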); conditions: SU-DIPG-VI viability, CellTiter-Glo ATP luminescence
[16] = growth inhibition, single agents and combos, LFS_MB_1R, cell-based, cisplatin or BGB combos, synergistic combos for chromothripsis tumors (AID 1671452; in the data active = inhibition above about 80%;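 note: cells exposed for 96 hours before readout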); conditions: LFS_MB_1R medulloblastoma cells, stronger effect = higher value
[17] = growth inhibition, MDA-MB-436, cell-based, BGB or cisplatin combos, synergistic combos for chromothripsis tumors (AID 1671458; call rule not given here;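 note: cells exposed for 96 hours; 0% = vehicle DMSO and 100% = killing by high DMSO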); conditions: MDA-MB-436 breast carcinoma growth inhibition, drug combinations, stronger effect = higher value
[18] = BT084 cell growth, single and combined drugs, ICGC_MB145, cisplatin and BGB IC40 combos (AID 1671461; in the data active = inhibition above about 80%;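 note: cells exposed to drugs for 96 hours; 0% = vehicle DMSO and 100% = high DMSO full killing control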); conditions: BT084 medulloblastoma cells, drug combinations, stronger effect = higher value
[19] = RCMB18 cell growth, single agent and combined, cisplatin and BGB IC40 combos (AID 1671462; in the data active = inhibition above about 80%;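 note: cells exposed to compound for four days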); conditions: RCMB18 medulloblastoma cells, stronger effect = higher value
[20] = CRL1545 cell growth, single agent and combined, cisplatin and BGB IC20 combos (AID 1671464; in the data active = inhibition above about 80%;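 note: cells exposed to compound for 96 hours before readout; 0% = vehicle DMSO and 100% = high DMSO killing control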); conditions: CRL1545 osteosarcoma cells, stronger effect = higher value
[21] = measured here: combination with cisplatin, at 0.5 µM

Work on `NC(=O)c1cnccn1` yielded a rescue above control [1] of -9.49, an inclusion score [2] of 2 and an aggregation suppression score [3] of 0.921. For the same compound, the survival [4] was 19.9 (inactive), the inhibition [5] was 1% (inactive) and the fluorescence ratio (interference) [6] was 1 (inactive). The AC50 [7] was 18.7 µM (active), the outcome [8] was “inactive” and the outcome [9] was “inactive”. For the same compound, the outcome [10] was “inactive”, the outcome [11] was “inactive” and the outcome [12] was “inactive”. For the same compound, the outcome [13] was “inactive”.
For `OCCN1CCN(CCCN2c3ccccc3Sc3ccc(C(F)(F)F)cc32)CC1`, the rescue above control [1] was 0, the aggregation suppression score [3] was 1.51 and the survival [4] was 5.33 (inactive). For the same compound, the inhibition [5] was -2% (inactive), the fluorescence ratio (interference) [6] was 0.9 (inactive) and the AC50 [14] was 10.5 µM (active). For the same compound, the AC50 [9] was 18.7 µM (active), the AC50 [10] was 7.42 µM (active) and the AC50 [11] was 3.72 µM (active). For the same compound, the outcome [13] was “inactive”.
Work on `CO[C@@]1(NC(=O)Cc2cccs2)C(=O)N2C(C(=O)O)=C(COC(N)=O)CS[C@@H]21` yielded a rescue above control [1] of -4.75, an inclusion score [2] of 2 and an aggregation suppression score [3] of 0.182. For the same compound, the survival [4] was 2.08 (inactive).
`OC(CCN1CCCC1)(c1ccccc1)C1CCCCC1` (stereo unspecified) showed a rescue above control [1] of 0.33, an inclusion score [2] of 2 and an aggregation suppression score [3] of 1.66. The survival [4] was 7.33 (inactive).
With `Cc1ccc(C)c(OCCCC(C)(C)C(=O)O)c1` the rescue above control [1] was 6.5, the inclusion score [2] was 2 and the aggregation suppression score [3] was -0.02. The survival [4] was 20.8 (inactive), the outcome [14] was “inactive” and the outcome [9] was “inactive”. For the same compound, the outcome [10] was “inactive”, the outcome [15] was “inactive” and the outcome [11] was “inactive”. For the same compound, the outcome [12] was “inactive”.
In the case of `Cc1ncc([N+](=O)[O-])n1CC(C)O` (stereo unspecified), the outcome [14] is reported as “inactive”, the outcome [8] is reported as “inactive” and the outcome [9] is reported as “inactive”. For the same compound, the outcome [15] was “inactive”, the outcome [11] was “inactive” and the outcome [12] was “inactive”.
With `COC1=CC(=O)C[C@@H](C)[C@]12Oc1c(Cl)c(OC)cc(OC)c1C2=O` the rescue above control [1] was -5.31, the inclusion score [2] was 2 and the aggregation suppression score [3] was 1.07.
In the case of `Nc1ncn([C@@H]2O[C@H](CO)[C@@H](O)[C@H]2O)c(=O)n1`, the rescue above control [1] is reported as 17.7, the aggregation suppression score [3] is reported as 1.25 and the inhibition [5] is reported as -1% (inactive). For the same compound, the fluorescence ratio (interference) [6] was 0.9 (inactive), the AC50 [14] was 1.48 µM (active) and the AC50 [8] was 2.96 µM (active). The AC50 [9] was 0.935 µM (active), the AC50 [10] was 2.09 µM (active) and the AC50 [11] was 7.42 µM (active). For the same compound, the outcome [13] was “inactive”.
With `NC(=O)N1c2ccccc2CC(=O)c2ccccc21` the outcome [7] was “inactive”, the outcome [8] was “inactive” and the outcome [9] was “inactive”. For the same compound, the outcome [15] was “inactive”.
`c1ccc2[nH]c(-c3cscn3)nc2c1` showed a rescue above control [1] of -3.36, an inclusion score [2] of 2 and an aggregation suppression score [3] of 0.142. For the same compound, the survival [4] was 7.75 (inactive), the outcome [7] was “inactive” and the outcome [8] was “inactive”. For the same compound, the outcome [9] was “inactive”, the outcome [10] was “inactive” and the outcome [15] was “inactive”. The outcome [11] was “inactive” and the outcome [12] was “inactive”.
In the case of `O=c1[nH]cc(F)c(=O)[nH]1`, the rescue above control [1] is reported as -13.1, the inclusion score [2] is reported as 2 and the aggregation suppression score [3] is reported as 0.203. For the same compound, the inhibition [5] was -1% (inactive), the fluorescence ratio (interference) [6] was 1 (inactive) and the outcome [7] was “inactive”. For the same compound, the outcome [8] was “inactive”, the outcome [10] was “inactive” and the outcome [15] was “inactive”. For the same compound, the outcome [11] was “inactive”, the outcome [12] was “inactive” and the outcome [13] was “inactive”. For the same compound, the inhibition ([16]; at 0.5 µM) was -23.7% (inactive), the inhibition ([16]; measured here: combination with BGB IC40, at 0.05 µM) was -2.27% and the inhibition [16, 21] was 11.9%. For the same compound, the inhibition ([16]; measured here: combination with cisplatin, at 5 µM) was -15.5%, the inhibition ([17]; at 0.5 µM) was -17.3% (inactive) and the inhibition ([17]; measured here: BGB combination, at 0.5 µM) was -27.5%. For the same compound, the inhibition ([17]; measured here: BGB combination, at 5 µM) was -5.42%, the inhibition ([17]; measured here: cisplatin combination, at 0.5 µM) was -20.4% and the inhibition ([17]; measured here: cisplatin combination, at 5 µM) was 36.2%. For the same compound, the inhibition ([18]; at 0.5 µM) was -4.41% (inactive), the inhibition ([18]; cisplatin combination, at 0.5 µM) was -0.838% and the inhibition ([18]; cisplatin combination, at 5 µM) was -20.1%. The inhibition ([18]; measured here: BGB IC40 combination 0.05 uM, at 0.05 µM) was 2.5%, the inhibition ([18]; single agent, at 5 µM) was -0.674% and the inhibition ([19]; at 0.5 µM) was 3% (inactive). For the same compound, the inhibition ([19]; cisplatin combo, at 5 µM) was 11.8%, the inhibition ([19]; measured here: BGB IC40 combination, at 0.05 µM) was -17.4% and the inhibition [19, 21] was 13.9%. The inhibition ([19]; single agent, at 5 µM) was 7.41%, the inhibition ([20]; at 0.5 µM) was -41.5% (inactive) and the inhibition ([20]; measured here: with BGB IC20 combination, at 0.5 µM) was -0.875%. The inhibition ([20]; measured here: with cisplatin IC20 combination, at 0.5 µM) was -61.8%, the inhibition ([20]; single agent, at 0.05 µM) was -3.52% and the inhibition ([20]; single agent, at 5 µM) was 15.8%.
